Results from PubChem BioAssay (NCI).
The panel holds about 79,000 compounds, 15% with a hit somewhere; the sample as a whole holds those more often. Unmarked numbers belong to inactive results. Activity calls are given as the source filed them. Rule as the data show it: active = growth inhibition above about 70%; inactive = the rest.

Assays:
[1] = NCI Yeast Anticancer Drug Screen. Data for the rad50 strain (AID 155);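 also: 0% = growth of vehicle-only cultures of the same strain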; settings: S. cerevisiae rad50 strain growth inhibition; at 50.0 µM; stronger effect = higher value
Summary of the method: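 DNA repair mutant yeast, compound exposure, growth read-out; inhibition is taken relative to vehicle.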

[2] = NCI Yeast Anticancer Drug Screen. Data for the mec2-1 strain (AID 157); settings: S. cerevisiae mec2-1 strain, at 50.0 µM, stronger effect = higher value
Summary of the method: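 Strain: mec2-1 (DNA repair/cell cycle alteration). Compound exposure, then growth measured; inhibition expressed relative to vehicle.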

[3] = NCI Yeast Anticancer Drug Screen. Data for the sgs1 mgt1 strain (AID 161);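 also: 0% = growth of cultures given vehicle only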; settings: S. cerevisiae sgs1 mgt1 strain, at 50.0 µM, stronger effect = higher value
Summary of the method: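 Inhibition of yeast growth, normalised to vehicle-treated controls, is reported for a strain bearing genetic alterations in DNA damage repair.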

[4] = NCI Yeast Anticancer Drug Screen. Data for the cln2 rad14 strain (AID 165);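 also: 0% = growth equal to vehicle treated cultures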; settings: S. cerevisiae cln2 rad14 strain, at 50.0 µM, stronger effect = higher value
Summary of the method: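 Compounds are applied to the cln2 rad14 yeast strain, and growth is then compared with that of vehicle-treated cultures to give inhibition.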

[5] = NCI Yeast Anticancer Drug Screen. Data for the bub3 strain (AID 167); settings: S. cerevisiae bub3 mutant strain, at 50.0 µM, stronger effect = higher value
Summary of the method: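 In this screen, a yeast mutant lacking normal mitotic checkpoint function is challenged with compound. Relative growth versus vehicle gives the inhibition value.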

[6] = NCI Yeast Anticancer Drug Screen. Data for the mlh1 rad18 strain (AID 175); settings: S. cerevisiae mlh1 rad18 strain growth inhibition; at 50.0 µM; stronger effect = higher value
Summary of the method: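 Read-out is yeast growth inhibition, calculated against vehicle-only controls. The compound was applied to a strain engineered with DNA damage repair alterations.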

| SMILES | growth inhibition [1] [%] | growth inhibition [2] [%] | growth inhibition [3] | growth inhibition [4] [%] | growth inhibition [5] | growth inhibition [6] |
| --- | --- | --- | --- | --- | --- | --- |
| CCO[C@@H]1C2C=CC(C2)[C@H]1[N+](=O)[O-] (stereo partly specified) | -11.8 | 12.2 | -5.65% | 15.4 | 3.05% | -5.4% |
| CCCCC(=CC(C)(C)C)CCCC | 22.9 | -2.4 | -7.7% | 7.95 | 20.6% | 14.5% |
| CCCC(=O)C(=O)CCC | -5.25 | -17.4 | 2.3% | -26.1 | -0.15% | -3.45% |
| Cc1c(O)ccc2c1CCCC2 | 7.05 | 5.75 | -4.8% | -34.2 | 6.1% | 4.65% |
| CCCc1cc(=O)oc2c(C=O)c(O)cc(O)c12 | 37.9 | 24.7 | 20.6% | 9.6 | 19.7% | 46.5% |
| N=c1nccnn1O | 6.45 | 13.2 | -8.2% | 10.4 | -6.5% | 3.95% |
| Cc1ccccc1C(=O)NNC(=O)c1ccc2ccccc2c1 | 7.3 | -9.1 | -3.9% | 9.35 | -13.2% | -9.45% |
| N#CCc1ccc(/C(C#N)=C2/OC(=N)C(c3ccc(CC#N)cc3)C2=O)cc1 (stereo unspecified) | -10.3 | 2.65 | -5.45% | -21.6 | -20.7% | -16.4% |
| CC1OC(n2cc(F)c(=O)[nH]c2=O)CCC1O (stereo unspecified) | 7 | 10.2 | 33.2% | -10.1 | -29.2% | -60.5% |
| CNC(=O)N(C)C(=O)c1ccncc1C(=O)N(C(=O)NC1CCCCC1)C1CCCCC1 | 32.6 | 2.2 | 7.15% | 20.8 | -3.95% | 1.65% |
| O=c1cc(-c2ccccc2F)[nH]c2ccc(N3CCCC3)cc12 | 13.6 | 6.2 | 25.5% | 0.65 | 22.3% | 23.6% |
| CCOC(=O)C1Cc2c([nH]c(=O)[nH]c2=O)OC1c1ccc(OC)cc1 (stereo unspecified) | 26.4 | 7.1 | 6.3% | 19.4 | 27.1% | 8.5% |
| C=COC(=O)c1ccccc1O | -32.7 | -34 | -22.3% | 3.8 | -36.8% | -5.55% |
| CCCCCCCCCCCCCCCCSC1=C(Cl)C(=O)C(OC)=C(OC)C1=O | 25.6 | -4.7 | 21.1% | -26 | 0.25% | 9.4% |
| O=C1OC(c2ccccc2)(c2ccc(Cl)cc2)CC1/C=C(\c1ccccc1)c1ccc(Cl)cc1 (stereo unspecified) | -2 | 6.65 | 6.6% | -10.4 | -7.4% | 3.65% |
| CC1=C(C)C2C3C(=O)NC(=O)C3C1C1C3C(=O)NC(=O)C3C21 (stereo unspecified) | -21.8 | -7.75 | 7.3% | -12.8 | 10.1% | 17.1% |
| C=Cc1c(C)c2cc3[nH]c(cc4nc(cc5nc(cc1[nH]2)C(C)=C5CCC(=O)OC)C(CCC(=O)OC)=C4C)c(C)c3C=C | 8.1 | 6.45 | 10.3% | 13.1 | -1.05% | -5.85% |
| Cc1nc2ccc(Cl)cc2c2c1CCS2 | -19.1 | -17.3 | -2.8% | -18.1 | -23.1% | -51.4% |
| O=c1n(-c2ccccc2)c(=O)n2n1C1C3C4C3C2C2(F)C4C12 (stereo unspecified) | -6.95 | 14.3 | 19.9% | 8.6 | 7.75% | 9.6% |
| S=C(NC1CCCCC1)N1CCC(CCCC2CCN(C(=S)NC3CCCCC3)CC2)CC1 | -42.8 | -31.2 | -44.5% | -1.05 | -41.8% | -46.2% |
| Cn1c(=O)[nH]nc(Br)c1=O | 2.55 | -9.7 | -9% | -4.75 | -4.6% | -24.9% |

| SMILES | growth inhibition [1] [%] | growth inhibition [2] [%] | growth inhibition [3] | growth inhibition [4] [%] | growth inhibition [5] | growth inhibition [6] |
| --- | --- | --- | --- | --- | --- | --- |
| COC1OC2COC1(OCc1ccccc1)C1OC(C)(C)OC21 (stereo unspecified) | -23.8 | -5.85 | -29.9% | -0.8 | -26.2% | 5.35% |
| O=c1c(-c2ccc(O)cc2)coc2cc(O)cc(O)c12 | 8.85 | -6.15 | 18.1% | 3.65 | 11.4% | 5% |
| CCOC(=O)/C(C#N)=C(\C)c1ccccc1 | 9.65 | -5.3 | 1.2% | 5.15 | -25.7% | -17.6% |
| N#CC1CNC(N)NC1N (stereo unspecified) | -0.1 | 4.8 | -8.05% | -7.95 | 7.35% | 1.65% |
| CC(C)=CCC(C)c1ccccn1 (stereo unspecified) | -2.45 | 5.5 | 10.3% | -12.8 | 10.9% | -4.2% |
| O=C(Oc1ccc2ccccc2c1CN1CCOCC1)c1ccc([N+](=O)[O-])cc1 | 45.8 | 29.9 | 33.8% | 30.1 | 35.5% | 52% |
| CCC(CCC(=O)O)C1CCCCC1 (stereo unspecified) | 29.1 | 20.9 | 31.1% | 45.9 | 46.1% | 13.2% |
| Cc1nc2c(-c3ccccc3)[nH]c(C)c2c(=O)o1 | -17.2 | -40.1 | -31.9% | -8.8 | -18.5% | -24.4% |
| CON(C)S(=O)(=O)c1ccc(Cl)cc1 | 7.75 | -9.5 | -4.15% | -18.9 | -2.25% | -6.2% |
| CC(C)=CCNc1ccccc1 | -11.3 | -24.1 | 1.7% | 17.4 | 1.05% | -7.3% |
| O=C(O)Cc1ccc(OCCCCCOc2ccc(CC(=O)O)cc2)cc1 | 6.05 | 0.25 | 20.6% | -49.9 | -12% | 4.35% |
| O=C(NCCc1[nH]nc2c1C(=O)C=C(Nc1ccccc1)C2=O)OCc1ccccc1 | -29.7 | -15.8 | -32.4% | -21.9 | -29.1% | -52.8% |
| Clc1ccccc1-c1nnc(-c2cccc(-c3nnc(-c4ccccc4Cl)o3)n2)o1 | -1.65 | 6.75 | -6.55% | -9.1 | -3.4% | 12% |
| O=C1OC(c2ccc(O)c(O)c2)(c2ccc(O)c(O)c2)c2ccccc21 | -27.9 | -24.2 | -27.1% | 5.8 | -21.7% | -32.6% |
| COC(=O)/C=C(\C)CC/C=C(\C)CCC1OC1(C)C (stereo unspecified) | 11.9 | 44.1 | 84.7% (active) | 57.3 | 77.5% (active) | 81.1% (active) |
| CC(C)c1cccc(C(C)C)c1NC(=O)OC1CCCCC1C (stereo unspecified) | -21.1 | -17.6 | 7% | -1.95 | -4.65% | -6.4% |
| Clc1cccc(Cl)c1/C=N/Nc1nnc(N/N=C/c2c(Cl)cccc2Cl)c2ccccc12 | 18.8 | 23.4 | 56.3% | 31.5 | -1.4% | 34.4% |
| CCc1cc2c(c3c1CCCC3=O)CC1(C2)Cc2cc(CC)c3c(c2C1)C(=O)CCC3 | 6.05 | -9.9 | -3.6% | 5.4 | 10.7% | 4.5% |
| COC(=O)C(CC(=O)C=[N+]=[N-])NC(=O)C(Cl)Cl (stereo unspecified) | -2.4 | -8.9 | -4.7% | -15.9 | 9.3% | -8.95% |
| CC(C)c1cc(C(C)C)c(B(c2ccccc2)c2ccccc2)c(C(C)C)c1B(c1ccccc1)c1ccccc1 | -13.7 | 4.8 | 18.4% | 6.3 | 6.35% | 13.9% |
